# In paper PMC7862700, “An all-to-all approach to the identification of sequence-specific readers for epigenetic DNA modifications on cytosine”:
# Tests used:
# Test in all cases: DAPPL (digital affinity profiling via proximity ligation, sequencing); 10 mM Tris-HCl pH 7.5, 50 mM NaCl, 1 mM DTT, 4% glycerol, room temperature, 30 min; GST-TFs on glutathione beads, 16-mer random dsDNA library, 0.1% formaldehyde crosslink after washing; high values mean tight binding
# FEV = molecular target: T1, FEV (Homo sapiens, UniProt Q99581 1-238); conditions: protein: recombinant; tags: N-terminal GST; dsDNA, one strand shown
# T1 sequence: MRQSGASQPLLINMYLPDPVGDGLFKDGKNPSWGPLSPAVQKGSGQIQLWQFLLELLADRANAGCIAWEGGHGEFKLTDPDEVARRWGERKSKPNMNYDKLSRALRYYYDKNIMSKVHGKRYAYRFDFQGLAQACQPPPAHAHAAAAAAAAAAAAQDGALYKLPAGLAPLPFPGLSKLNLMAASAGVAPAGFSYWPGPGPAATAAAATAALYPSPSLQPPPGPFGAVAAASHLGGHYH
# In short: (§1)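 Binding signal is each hexamer's read frequency for a factor divided by its frequency in the tag-only sample. The factors were GST-fused human transcription factors from yeast, captured on glutathione beads, DNA-barcoded and pooled with that sample. Pools were incubated with 200 nmole of a random double-stranded 16-mer DNA library in Tris/NaCl/DTT/glycerol buffer at room temperature for 30 min, then washed, crosslinked with 0.1% formaldehyde, proximity-ligated with BsaI/T4 ligase (1 h, 37 °C), PCR-amplified and sequenced on an Illumina NextSeq500.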
# ETV5 = ETV5 (Homo sapiens, UniProt P41161 1-510); conditions: protein: recombinant; tags: N-terminal GST; dsDNA, one strand shown
# ETV5, sequence (P41161 whole entry): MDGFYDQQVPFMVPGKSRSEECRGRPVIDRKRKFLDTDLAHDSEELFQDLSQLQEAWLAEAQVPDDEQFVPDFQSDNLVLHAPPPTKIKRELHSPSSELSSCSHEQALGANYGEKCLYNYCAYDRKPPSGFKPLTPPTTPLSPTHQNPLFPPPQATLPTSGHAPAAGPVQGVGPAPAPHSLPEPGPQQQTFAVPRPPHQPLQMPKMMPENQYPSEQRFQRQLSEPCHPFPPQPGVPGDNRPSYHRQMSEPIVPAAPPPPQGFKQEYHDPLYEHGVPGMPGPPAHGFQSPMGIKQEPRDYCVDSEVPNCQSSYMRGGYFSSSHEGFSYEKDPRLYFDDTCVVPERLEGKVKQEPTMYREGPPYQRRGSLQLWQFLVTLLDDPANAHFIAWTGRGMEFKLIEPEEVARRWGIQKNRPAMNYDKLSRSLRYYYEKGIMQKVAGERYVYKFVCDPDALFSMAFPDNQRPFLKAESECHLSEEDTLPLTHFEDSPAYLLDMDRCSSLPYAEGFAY
# In short: as §1
# HSF1 = HSF1 (Homo sapiens, UniProt Q00613 1-529); conditions: protein: recombinant; tags: N-terminal GST; chain copies: 3; dsDNA, one strand shown
# HSF1, sequence (Q00613 whole entry): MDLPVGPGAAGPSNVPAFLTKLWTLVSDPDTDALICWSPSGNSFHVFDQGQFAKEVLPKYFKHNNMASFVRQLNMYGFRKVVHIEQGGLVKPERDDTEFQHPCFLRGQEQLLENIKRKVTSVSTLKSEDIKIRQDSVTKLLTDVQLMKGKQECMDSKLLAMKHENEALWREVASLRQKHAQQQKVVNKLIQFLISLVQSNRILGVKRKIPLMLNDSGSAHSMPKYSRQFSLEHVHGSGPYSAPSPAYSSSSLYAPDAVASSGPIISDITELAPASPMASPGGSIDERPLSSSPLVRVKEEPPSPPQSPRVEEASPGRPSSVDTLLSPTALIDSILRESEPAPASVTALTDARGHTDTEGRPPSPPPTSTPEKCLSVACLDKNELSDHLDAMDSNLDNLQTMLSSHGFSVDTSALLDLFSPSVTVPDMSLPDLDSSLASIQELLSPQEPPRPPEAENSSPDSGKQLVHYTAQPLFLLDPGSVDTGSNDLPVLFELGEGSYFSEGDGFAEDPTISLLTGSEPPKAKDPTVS
# In short: as §1
# SPIC = molecular target: T2, SPIC (Homo sapiens, UniProt Q8N5J4 1-248); conditions: protein: recombinant; tags: N-terminal GST; dsDNA, one strand shown
# T2 sequence: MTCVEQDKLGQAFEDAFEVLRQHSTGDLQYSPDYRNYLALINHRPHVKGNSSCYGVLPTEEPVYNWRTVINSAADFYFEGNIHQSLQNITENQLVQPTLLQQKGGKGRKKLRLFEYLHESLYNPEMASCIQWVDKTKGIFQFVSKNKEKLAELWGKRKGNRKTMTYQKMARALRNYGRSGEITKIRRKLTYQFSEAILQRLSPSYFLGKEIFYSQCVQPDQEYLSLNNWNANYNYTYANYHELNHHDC
# In short: as §1
# ELF4 = ELF4 (Homo sapiens, UniProt Q99607 1-663); conditions: protein: recombinant; tags: N-terminal GST; dsDNA, one strand shown
# ELF4, sequence (Q99607 whole entry): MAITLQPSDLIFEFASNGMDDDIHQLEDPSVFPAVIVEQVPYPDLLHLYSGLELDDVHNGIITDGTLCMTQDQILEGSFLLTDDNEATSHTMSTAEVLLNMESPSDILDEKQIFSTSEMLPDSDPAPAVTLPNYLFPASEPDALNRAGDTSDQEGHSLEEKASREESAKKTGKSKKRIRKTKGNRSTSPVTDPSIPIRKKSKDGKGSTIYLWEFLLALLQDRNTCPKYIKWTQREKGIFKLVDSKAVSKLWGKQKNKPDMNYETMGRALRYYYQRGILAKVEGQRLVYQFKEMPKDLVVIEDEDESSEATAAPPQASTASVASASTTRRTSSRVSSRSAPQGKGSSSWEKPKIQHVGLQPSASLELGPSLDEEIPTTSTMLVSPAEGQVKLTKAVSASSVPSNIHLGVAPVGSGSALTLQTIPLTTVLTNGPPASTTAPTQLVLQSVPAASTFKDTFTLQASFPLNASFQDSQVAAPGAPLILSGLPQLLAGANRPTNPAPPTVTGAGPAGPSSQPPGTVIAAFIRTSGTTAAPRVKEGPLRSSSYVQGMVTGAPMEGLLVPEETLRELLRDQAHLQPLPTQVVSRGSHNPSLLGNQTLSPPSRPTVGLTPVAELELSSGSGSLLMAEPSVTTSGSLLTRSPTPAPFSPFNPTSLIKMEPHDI
# In short: as §1
# ELK4 = molecular target: T3, ELK4 (Homo sapiens, UniProt P28324-2 1-405); conditions: protein: recombinant; tags: N-terminal GST; dsDNA, one strand shown
# T3 sequence: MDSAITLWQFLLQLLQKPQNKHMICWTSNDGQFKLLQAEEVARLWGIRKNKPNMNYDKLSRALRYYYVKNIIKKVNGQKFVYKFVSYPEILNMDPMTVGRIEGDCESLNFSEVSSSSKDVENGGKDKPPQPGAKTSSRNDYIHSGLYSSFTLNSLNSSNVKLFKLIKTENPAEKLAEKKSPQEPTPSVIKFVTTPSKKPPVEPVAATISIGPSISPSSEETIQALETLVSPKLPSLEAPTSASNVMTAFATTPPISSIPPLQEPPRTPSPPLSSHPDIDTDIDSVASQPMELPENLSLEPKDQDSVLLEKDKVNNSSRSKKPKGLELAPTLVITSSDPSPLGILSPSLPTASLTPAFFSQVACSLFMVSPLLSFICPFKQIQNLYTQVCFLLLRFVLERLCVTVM
# In short: as §1
# ETV2 = molecular target: T4, ETV2 (Homo sapiens, UniProt O00321 1-342); conditions: protein: recombinant; tags: N-terminal GST; dsDNA, one strand shown
# T4 sequence: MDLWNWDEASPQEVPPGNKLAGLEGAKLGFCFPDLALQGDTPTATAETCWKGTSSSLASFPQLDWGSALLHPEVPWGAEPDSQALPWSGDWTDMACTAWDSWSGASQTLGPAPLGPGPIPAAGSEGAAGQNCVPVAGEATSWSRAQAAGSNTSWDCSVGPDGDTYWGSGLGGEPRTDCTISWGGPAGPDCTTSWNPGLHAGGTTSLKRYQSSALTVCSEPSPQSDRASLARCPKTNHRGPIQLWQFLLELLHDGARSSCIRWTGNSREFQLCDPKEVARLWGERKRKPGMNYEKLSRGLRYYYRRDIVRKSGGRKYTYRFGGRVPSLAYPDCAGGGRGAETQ
# In short: as §1
# ELF3 = molecular target: T5, ELF3 (Homo sapiens, UniProt P78545 1-371); conditions: protein: recombinant; tags: N-terminal GST; dsDNA, one strand shown
# T5 sequence: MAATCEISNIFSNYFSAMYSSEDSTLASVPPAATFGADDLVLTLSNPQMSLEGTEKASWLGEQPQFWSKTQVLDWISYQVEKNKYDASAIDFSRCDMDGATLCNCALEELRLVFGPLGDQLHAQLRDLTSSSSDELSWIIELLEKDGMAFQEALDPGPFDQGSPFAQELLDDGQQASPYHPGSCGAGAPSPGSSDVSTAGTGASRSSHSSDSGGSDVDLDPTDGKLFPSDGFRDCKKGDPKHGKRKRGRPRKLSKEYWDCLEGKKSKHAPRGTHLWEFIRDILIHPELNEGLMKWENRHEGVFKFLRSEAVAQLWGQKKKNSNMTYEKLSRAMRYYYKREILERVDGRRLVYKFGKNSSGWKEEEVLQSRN
# In short: as §1
# CRX = CRX (Homo sapiens, UniProt O43186 1-299); conditions: protein: recombinant; tags: N-terminal GST; dsDNA, one strand shown
# CRX, sequence (O43186 whole entry): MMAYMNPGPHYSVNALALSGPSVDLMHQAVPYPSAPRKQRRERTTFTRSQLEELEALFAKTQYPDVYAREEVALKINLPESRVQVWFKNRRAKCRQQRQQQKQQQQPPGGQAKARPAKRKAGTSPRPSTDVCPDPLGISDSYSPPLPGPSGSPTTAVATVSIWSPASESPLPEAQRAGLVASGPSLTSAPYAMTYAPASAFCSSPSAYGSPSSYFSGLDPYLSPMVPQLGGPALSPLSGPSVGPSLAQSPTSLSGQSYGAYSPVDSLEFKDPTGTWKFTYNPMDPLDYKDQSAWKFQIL
# In short: as §1
# ETV1 = ETV1 (Homo sapiens, UniProt P50549 1-477); conditions: protein: recombinant; tags: N-terminal GST; dsDNA, one strand shown
# ETV1, sequence (P50549 whole entry): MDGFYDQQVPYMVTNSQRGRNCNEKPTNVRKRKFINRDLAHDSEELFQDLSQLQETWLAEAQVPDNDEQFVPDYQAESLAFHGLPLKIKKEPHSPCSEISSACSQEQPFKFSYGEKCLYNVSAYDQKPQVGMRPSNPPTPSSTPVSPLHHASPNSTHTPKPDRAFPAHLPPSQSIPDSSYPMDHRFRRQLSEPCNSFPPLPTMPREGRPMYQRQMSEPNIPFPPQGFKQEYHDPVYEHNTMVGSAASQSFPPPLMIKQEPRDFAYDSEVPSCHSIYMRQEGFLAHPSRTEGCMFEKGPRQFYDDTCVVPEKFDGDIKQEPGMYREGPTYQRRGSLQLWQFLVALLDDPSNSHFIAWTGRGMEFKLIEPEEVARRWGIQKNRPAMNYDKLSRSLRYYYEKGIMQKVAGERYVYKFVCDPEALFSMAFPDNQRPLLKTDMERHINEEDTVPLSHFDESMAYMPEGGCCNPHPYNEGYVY
# In short: as §1
# ERF = molecular target: T6, ERF (Homo sapiens, UniProt P50548 1-548); conditions: protein: recombinant; tags: N-terminal GST; dsDNA, one strand shown
# T6 sequence: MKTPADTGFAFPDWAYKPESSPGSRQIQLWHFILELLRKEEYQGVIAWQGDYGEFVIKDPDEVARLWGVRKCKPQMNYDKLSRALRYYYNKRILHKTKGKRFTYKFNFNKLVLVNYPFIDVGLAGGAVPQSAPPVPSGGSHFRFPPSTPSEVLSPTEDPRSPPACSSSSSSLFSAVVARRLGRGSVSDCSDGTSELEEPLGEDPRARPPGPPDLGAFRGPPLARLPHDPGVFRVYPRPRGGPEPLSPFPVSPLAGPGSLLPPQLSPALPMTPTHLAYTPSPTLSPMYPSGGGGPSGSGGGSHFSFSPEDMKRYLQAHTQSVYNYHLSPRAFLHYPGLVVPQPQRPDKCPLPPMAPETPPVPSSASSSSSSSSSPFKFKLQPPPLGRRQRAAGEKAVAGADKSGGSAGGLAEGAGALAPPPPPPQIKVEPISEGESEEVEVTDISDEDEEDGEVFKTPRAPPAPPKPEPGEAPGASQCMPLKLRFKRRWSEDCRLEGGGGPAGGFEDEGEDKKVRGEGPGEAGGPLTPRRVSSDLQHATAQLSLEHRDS
# In short: as §1
# ETV3L = molecular target: T7, ETV3L (Homo sapiens, UniProt Q6ZN32 1-361); conditions: protein: recombinant; tags: N-terminal GST; dsDNA, one strand shown
# T7 sequence: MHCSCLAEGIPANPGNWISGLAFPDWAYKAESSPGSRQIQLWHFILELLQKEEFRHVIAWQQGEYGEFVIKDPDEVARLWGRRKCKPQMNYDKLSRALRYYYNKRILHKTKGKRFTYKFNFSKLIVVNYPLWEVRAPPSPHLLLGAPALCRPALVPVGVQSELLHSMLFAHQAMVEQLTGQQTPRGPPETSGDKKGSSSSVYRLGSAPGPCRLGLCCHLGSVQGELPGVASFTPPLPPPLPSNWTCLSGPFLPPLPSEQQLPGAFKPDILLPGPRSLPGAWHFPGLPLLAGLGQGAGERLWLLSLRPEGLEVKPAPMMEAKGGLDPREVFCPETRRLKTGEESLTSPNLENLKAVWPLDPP
# In short: as §1
# ETS2 = molecular target: T8, ETS2 (Homo sapiens, UniProt P15036 1-469); conditions: protein: recombinant; tags: N-terminal GST; dsDNA, one strand shown
# T8 sequence: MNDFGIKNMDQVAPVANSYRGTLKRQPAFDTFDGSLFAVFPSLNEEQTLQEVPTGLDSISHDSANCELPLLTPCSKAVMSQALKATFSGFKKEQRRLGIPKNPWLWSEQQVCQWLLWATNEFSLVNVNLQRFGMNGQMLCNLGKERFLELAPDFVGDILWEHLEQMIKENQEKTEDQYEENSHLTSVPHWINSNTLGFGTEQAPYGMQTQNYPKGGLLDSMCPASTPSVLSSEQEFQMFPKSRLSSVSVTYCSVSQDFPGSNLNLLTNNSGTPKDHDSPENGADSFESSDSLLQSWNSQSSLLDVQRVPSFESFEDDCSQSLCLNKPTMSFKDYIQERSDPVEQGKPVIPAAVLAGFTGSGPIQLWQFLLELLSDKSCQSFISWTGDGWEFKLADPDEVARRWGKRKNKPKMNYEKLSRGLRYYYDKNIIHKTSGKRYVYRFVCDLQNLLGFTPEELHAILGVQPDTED
# In short: as §1
# SPDEF = molecular target: T9, SPDEF (Homo sapiens, UniProt O95238 1-335); conditions: protein: recombinant; tags: N-terminal GST; dsDNA, one strand shown
# T9 sequence: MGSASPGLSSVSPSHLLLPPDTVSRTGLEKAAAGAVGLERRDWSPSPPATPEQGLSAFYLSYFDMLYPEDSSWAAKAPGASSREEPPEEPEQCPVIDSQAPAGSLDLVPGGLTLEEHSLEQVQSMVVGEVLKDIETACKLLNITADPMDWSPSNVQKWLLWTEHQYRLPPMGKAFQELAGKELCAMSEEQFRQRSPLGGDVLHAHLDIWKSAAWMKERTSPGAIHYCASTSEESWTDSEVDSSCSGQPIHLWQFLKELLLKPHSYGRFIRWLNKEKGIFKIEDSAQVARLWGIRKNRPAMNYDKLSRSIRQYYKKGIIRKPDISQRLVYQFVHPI
# In short: as §1
# ETV7 = molecular target: T10, ETV7 (Homo sapiens, UniProt Q9Y603 1-341); conditions: protein: recombinant; tags: N-terminal GST; dsDNA, one strand shown
# T10 sequence: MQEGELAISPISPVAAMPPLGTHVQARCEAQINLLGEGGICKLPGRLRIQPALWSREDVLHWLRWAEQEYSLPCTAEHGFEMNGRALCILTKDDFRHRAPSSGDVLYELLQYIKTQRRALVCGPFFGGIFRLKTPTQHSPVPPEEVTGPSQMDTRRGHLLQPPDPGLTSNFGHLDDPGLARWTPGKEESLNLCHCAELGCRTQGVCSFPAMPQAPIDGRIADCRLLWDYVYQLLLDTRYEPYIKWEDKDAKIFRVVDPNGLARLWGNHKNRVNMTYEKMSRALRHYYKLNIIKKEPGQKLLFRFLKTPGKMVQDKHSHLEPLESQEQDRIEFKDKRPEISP
# In short: as §1
# ELF5 = molecular target: T11, ELF5 (Homo sapiens, UniProt Q9UKW6-2 1-255); conditions: protein: recombinant; tags: N-terminal GST; dsDNA, one strand shown
# T11 sequence: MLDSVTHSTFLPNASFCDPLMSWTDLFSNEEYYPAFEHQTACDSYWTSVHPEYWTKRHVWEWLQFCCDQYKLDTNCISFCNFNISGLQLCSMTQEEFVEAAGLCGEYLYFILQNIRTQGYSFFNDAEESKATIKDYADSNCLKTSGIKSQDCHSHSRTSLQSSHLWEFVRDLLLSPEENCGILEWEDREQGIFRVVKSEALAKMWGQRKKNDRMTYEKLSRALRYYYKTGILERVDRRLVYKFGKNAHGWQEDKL
# In short: as §1
# ETV3 = molecular target: T12, ETV3 (Homo sapiens, UniProt P41162-2 1-143); conditions: protein: recombinant; tags: N-terminal GST; dsDNA, one strand shown
# T12 sequence: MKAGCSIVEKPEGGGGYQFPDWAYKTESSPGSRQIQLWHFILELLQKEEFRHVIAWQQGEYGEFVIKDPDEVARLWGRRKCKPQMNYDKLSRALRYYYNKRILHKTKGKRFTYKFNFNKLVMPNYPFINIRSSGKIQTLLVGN
# In short: as §1
# ETV6 = ETV6 (Homo sapiens, UniProt P41212 1-452); conditions: protein: recombinant; tags: N-terminal GST; dsDNA, one strand shown
# ETV6, sequence (P41212 whole entry): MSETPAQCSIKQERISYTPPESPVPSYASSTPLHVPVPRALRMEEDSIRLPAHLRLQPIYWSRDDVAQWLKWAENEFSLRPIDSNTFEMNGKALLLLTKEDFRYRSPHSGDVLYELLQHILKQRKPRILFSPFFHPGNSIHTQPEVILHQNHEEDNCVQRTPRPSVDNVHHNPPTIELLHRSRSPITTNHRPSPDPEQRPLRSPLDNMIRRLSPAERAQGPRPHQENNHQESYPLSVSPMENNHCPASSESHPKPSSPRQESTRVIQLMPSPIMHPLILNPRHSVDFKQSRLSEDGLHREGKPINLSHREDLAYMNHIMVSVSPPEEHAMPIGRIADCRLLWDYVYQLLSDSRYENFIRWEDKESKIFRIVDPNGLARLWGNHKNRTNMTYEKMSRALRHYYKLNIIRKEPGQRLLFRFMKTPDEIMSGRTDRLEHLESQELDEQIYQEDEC
# In short: as §1
sequence,measurement,setting,value
TGTATT,binding signal,FEV,"1.34 fold enrichment (6-mer frequency, TF over GST control)"
same,binding signal,ETV5,"1.33 fold enrichment (6-mer frequency, TF over GST control)"
same,binding signal,HSF1,"1.3 fold enrichment (6-mer frequency, TF over GST control)"
same,binding signal,SPIC,"1.4 fold enrichment (6-mer frequency, TF over GST control)"
same,binding signal,ELF4,"1.36 fold enrichment (6-mer frequency, TF over GST control)"
same,binding signal,ELK4,"1.33 fold enrichment (6-mer frequency, TF over GST control)"
same,binding signal,ETV2,"1.32 fold enrichment (6-mer frequency, TF over GST control)"
same,binding signal,ELF3,"1.24 fold enrichment (6-mer frequency, TF over GST control)"
same,binding signal,CRX,"1.56 fold enrichment (6-mer frequency, TF over GST control)"
same,binding signal,ETV1,"1.4 fold enrichment (6-mer frequency, TF over GST control)"
same,binding signal,ERF,"1.36 fold enrichment (6-mer frequency, TF over GST control)"
same,binding signal,ETV3L,"1.4 fold enrichment (6-mer frequency, TF over GST control)"
same,binding signal,ETS2,"1.4 fold enrichment (6-mer frequency, TF over GST control)"
same,binding signal,SPDEF,"1.42 fold enrichment (6-mer frequency, TF over GST control)"
same,binding signal,ETV7,"1.4 fold enrichment (6-mer frequency, TF over GST control)"
same,binding signal,ELF5,"1.26 fold enrichment (6-mer frequency, TF over GST control)"
same,binding signal,ETV3,"1.41 fold enrichment (6-mer frequency, TF over GST control)"
same,binding signal,ETV6,"1.41 fold enrichment (6-mer frequency, TF over GST control)"
